Experimental data taken from PubChem BioAssay AID493033 (ICCB-Longwood Screening Facility, Harvard Medical School, 2011).
About 930 (0.93%) of roughly 100,000 compounds were called active. This is one part of a sample in which actives are shown more often than they occur. Rule as the data show it: active = inhibition mostly above about 56% (no sharp cut-off); inactive = mostly below about 77%.

Molecular target: Salicylate synthase (Mycobacterium tuberculosis (strain CDC 1551 / Oshkosh)) (UniProt P9WFX0)
Sequence (P9WFX0 whole entry, looked up): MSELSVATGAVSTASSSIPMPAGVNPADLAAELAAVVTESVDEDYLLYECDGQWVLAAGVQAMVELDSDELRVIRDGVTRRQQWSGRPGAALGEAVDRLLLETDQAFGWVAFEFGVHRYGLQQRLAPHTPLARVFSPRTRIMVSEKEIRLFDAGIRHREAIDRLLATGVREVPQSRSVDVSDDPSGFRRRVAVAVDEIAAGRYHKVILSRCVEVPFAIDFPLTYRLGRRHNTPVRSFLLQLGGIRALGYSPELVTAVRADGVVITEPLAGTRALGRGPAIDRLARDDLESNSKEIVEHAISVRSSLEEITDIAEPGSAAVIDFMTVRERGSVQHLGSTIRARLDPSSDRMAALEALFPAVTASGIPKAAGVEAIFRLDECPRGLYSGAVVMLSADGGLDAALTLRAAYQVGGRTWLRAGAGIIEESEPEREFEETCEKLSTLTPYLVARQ
Experiment: MbtI salicylate synthase inhibitors, primary screen, biochemical, fluorescence intensity (AID 493033)
Conditions: purified MbtI enzyme, fluorescence intensity read-out, active compounds read high, concentration not given here

**Q.** With `O=C(NC1=NCCS1)c1ccccn1` as the compound, how does the inhibition read?
**A.** Its inhibition is -4.65% (inactive).

**Q.** With `Oc1ccc(CNc2ccccc2O)cc1` as the compound, how does the inhibition read?
**A.** Its inhibition is 92% (active).

**Q.** For `COc1ccccc1C(=O)CSc1cccc[n+]1[O-]`, which inhibition is on record?
**A.** Its inhibition is -9.25% (inactive).

**Q.** How did the inhibition turn out when `CCCCn1c2c(c(=O)n(C)c1=O)C(c1ccc(OC)cc1)C1=C(CCCC1=O)N2` (stereo not given) was run?
**A.** Its inhibition is -21% (inactive).

**Q.** How did the inhibition turn out when `CC1=C(C(=O)Nc2cccc(C(F)(F)F)c2)C(c2ccc3c(c2)OCO3)NC(=O)N1` (stereo not given) was run?
**A.** Its inhibition is 5.1% (inactive).

**Q.** With `CC(=O)OC1=C(Sc2ccc(Cl)cc2)C(=O)CCC1` as the compound, how does the inhibition read?
**A.** The inhibition was 59.8% (active).

**Q.** `COc1ccc(C2Nn3c(C)nnc3SC2C(=O)N2CCCC2)cc1` (stereo not given) was tested. Which inhibition did it give?
**A.** The inhibition was -6.35% (inactive).

**Q.** With `N=C1N=C(N)C(Cc2ccccc2)S1` (stereo not given) as the compound, how does the inhibition read?
**A.** Its inhibition is 84.2% (active).

**Q.** How did the inhibition turn out when `O=C(Nc1cccc(Br)c1)C1CC(=O)N(C2CCCC2)C1` (stereo not given) was run?
**A.** Its inhibition is -4.55% (inactive).

**Q.** For `O=C(CSc1ccc(Cl)cc1)N1CCc2ccccc21`, which inhibition is on record?
**A.** Its inhibition is -9.4% (inactive).

**Q.** For `O=C(CNCCCN1CCOCC1)Nc1cccc(C(F)(F)F)c1`, which inhibition is on record?
**A.** Its inhibition is 14.8% (inactive).

**Q.** `O=C1C=CC(=O)N1c1ccc(N2CCCCC2)cc1` was tested. Which inhibition did it give?
**A.** Its inhibition is 99.7% (active).

**Q.** How did the inhibition turn out when `CCN1CCN(CCCNC(=S)Nc2ccc3nc(N4CCN(CC)CC4)cc(C)c3c2)CC1` was run?
**A.** Its inhibition is 35.8% (inactive).

**Q.** Which inhibition does the source give for `Cn1cccc1/C=C1\C(=O)NC(=S)N(c2ccccc2)C1=O` here?
**A.** Its inhibition is 18.1% (inactive).

**Q.** How did the inhibition turn out when `CCOc1cc2c(cc1OCC)C(CC(=O)O)N(C(=O)Nc1ccc(OC)cc1)CC2` (stereo not given) was run?
**A.** Its inhibition is 26.9% (inactive).

**Q.** How did the inhibition turn out when `O=C(NCCC1=CCCCC1)Nc1ccc(Cl)cc1` was run?
**A.** The inhibition was -5% (inactive).

**Q.** Which inhibition does the source give for `O=c1cc(CN2CCN(Cc3ccccc3)CC2)nc2sccn12` here?
**A.** Its inhibition is 12% (inactive).

**Q.** How did the inhibition turn out when `CSc1ncnc2sc(-c3ccccc3)cc12` was run?
**A.** The inhibition was -44.5% (inactive).

**Q.** For `COc1cccc(N2C(=O)/C(=C/c3ccsc3)C(=O)NC2=S)c1`, which inhibition is on record?
**A.** Its inhibition is 29.9% (inactive).

**Q.** How did the inhibition turn out when `COc1ccc(OCCCC(=O)NNc2ccccc2)cc1` was run?
**A.** The inhibition was -1.15% (inactive).

**Q.** Which inhibition does the source give for `Nc1nnc(SCc2ccccc2)s1` here?
**A.** Its inhibition is 38.8% (inactive).

**Q.** `COc1ccc(C#N)cc1` was tested. Which inhibition did it give?
**A.** Its inhibition is -8.8% (inactive).

**Q.** How did the inhibition turn out when `COc1ccccc1-c1nnc(Cc2ccc(F)cc2Cl)o1` was run?
**A.** Its inhibition is -4.2% (inactive).

**Q.** Which inhibition does the source give for `O=C(O)CCCN1C(=O)c2ccccc2Sc2ncccc21` here?
**A.** The inhibition was 4.25% (inactive).

**Q.** Which inhibition does the source give for `CCOC(=O)c1cc(S(=O)(=O)NC2CCCc3ccccc32)cn1C` (stereo not given) here?
**A.** Its inhibition is -4.15% (inactive).

**Q.** `CCn1c(=O)cc(SCC(=O)NC2CCCCC2)c2ccccc21` was tested. Which inhibition did it give?
**A.** Its inhibition is -8.85% (inactive).

**Q.** How did the inhibition turn out when `COc1ccccc1C(=O)Nc1ccccc1N1CCN(C)CC1` was run?
**A.** Its inhibition is -4.85% (inactive).

**Q.** With `CCn1c(C(C)C)n[nH]c1=S` as the compound, how does the inhibition read?
**A.** Its inhibition is 2.75% (inactive).

**Q.** With `CCCn1c(SC(C(=O)NC(=O)NC)c2ccccc2)n[nH]c1=O` (stereo not given) as the compound, how does the inhibition read?
**A.** Its inhibition is -3.85% (inactive).

**Q.** `Cc1ccc(-n2c(SC(C)C(=O)NC(N)=O)nc3ccccc32)cc1` (stereo not given) was tested. Which inhibition did it give?
**A.** Its inhibition is -6.15% (inactive).

**Q.** `CC(NC(=O)c1ccccc1NC(=O)c1ccco1)C(=O)NN(c1ccccc1)c1ccccc1` (stereo not given) was tested. Which inhibition did it give?
**A.** The inhibition was 31.5% (inactive).

**Q.** How did the inhibition turn out when `CCN(CC)c1ccc(C=C(C#N)C#N)c(OC(C)=O)c1` was run?
**A.** The inhibition was -99.2% (inactive).

**Q.** With `Cc1ccc(Sc2c(C)[nH]n(-c3ccccc3)c2=O)cc1` as the compound, how does the inhibition read?
**A.** The inhibition was -4.4% (inactive).

**Q.** Which inhibition does the source give for `COc1ccc(OC)c(NC(=O)CC(Cc2ccccc2OC)C(=O)O)c1` (stereo not given) here?
**A.** The inhibition was 2.1% (inactive).

**Q.** Which inhibition does the source give for `CC(=O)Oc1ccc(N(C(C)=O)S(=O)(=O)c2ccc(Cl)cc2)cc1` here?
**A.** Its inhibition is -0.9% (inactive).

**Q.** For `COc1ccc(Cc2nnc(SCC(=O)Nc3ccc(S(=O)(=O)N4CCCCCC4)cc3)o2)cc1`, which inhibition is on record?
**A.** Its inhibition is -15.5% (inactive).

**Q.** With `C=C(C)CNC(=S)NN` as the compound, how does the inhibition read?
**A.** Its inhibition is 98.5% (active).

**Q.** Which inhibition does the source give for `Cc1onc(-c2ccccc2)c1C(=O)Sc1ccc(C(F)(F)F)cn1` here?
**A.** The inhibition was 94.8% (active).

**Q.** For `O=c1cc(-c2ccccc2)sc2ccc(Cl)cc12`, which inhibition is on record?
**A.** Its inhibition is -0.1% (inactive).

**Q.** For `COCCn1cnc2ccccc21`, which inhibition is on record?
**A.** The inhibition was -7.65% (inactive).

**Q.** `O=C1NC(=S)N(c2ccc(Br)cc2)C(=O)/C1=C/c1ccsc1` was tested. Which inhibition did it give?
**A.** The inhibition was 55.9% (active).

**Q.** How did the inhibition turn out when `COc1cc(NS(=O)(=O)c2cc(C)c(Cl)cc2C)c(C(=O)O)cc1OC` was run?
**A.** Its inhibition is -26.2% (inactive).

**Q.** How did the inhibition turn out when `Cc1ccc2[nH]c3c(c2c1)CCCC3O` (stereo not given) was run?
**A.** The inhibition was 53.3% (inactive).

**Q.** Which inhibition does the source give for `CSC(=S)Nc1ccc(C)cc1` here?
**A.** The inhibition was -4.35% (inactive).

**Q.** `O=C(O)CN1C(=O)/C(=C2/OC(=O)c3ccccc32)SC1=S` was tested. Which inhibition did it give?
**A.** The inhibition was 13.1% (inactive).

**Q.** `c1ccc(Cc2nn3c(Cn4cnc5ccccc54)nnc3s2)cc1` was tested. Which inhibition did it give?
**A.** Its inhibition is 65.2% (active).

**Q.** `COc1cccc(C(=O)Nc2ccccc2C#N)c1OC` was tested. Which inhibition did it give?
**A.** The inhibition was -17.5% (inactive).

**Q.** With `Cc1ccccc1NC(=O)COC(=O)c1ccccc1` as the compound, how does the inhibition read?
**A.** Its inhibition is 16.1% (inactive).

**Q.** How did the inhibition turn out when `Cc1ccccc1NC(=O)NC(=O)CC#N` was run?
**A.** Its inhibition is -2.55% (inactive).

**Q.** With `Cc1noc(C)c1C(=O)c1c(C)[nH]n(-c2ccccc2)c1=O` as the compound, how does the inhibition read?
**A.** Its inhibition is 3.5% (inactive).

**Q.** With `Cc1cc(C)nc(SCc2nnc(SCC(=O)N3c4ccccc4Sc4ccc(Cl)cc43)o2)n1` as the compound, how does the inhibition read?
**A.** The inhibition was -20.7% (inactive).

**Q.** Which inhibition does the source give for `Cc1cc(C)n(C(=O)C2CC=CCC2C(=O)O)n1` (stereo not given) here?
**A.** The inhibition was -7.4% (inactive).

**Q.** With `Cc1onc(-c2ccccc2)c1C(=O)Nc1cccc(C(F)(F)F)c1` as the compound, how does the inhibition read?
**A.** The inhibition was -4.15% (inactive).

**Q.** With `CCOc1ccc2[nH]c(=S)sc2c1` as the compound, how does the inhibition read?
**A.** Its inhibition is 81.3% (active).

**Q.** `O=C(CSc1ccc2ccccc2c1)N1CCN(C(=O)c2ccco2)CC1` was tested. Which inhibition did it give?
**A.** Its inhibition is -5.25% (inactive).

**Q.** How did the inhibition turn out when `C=C(C)CNC(=S)N1CCNCC1` was run?
**A.** Its inhibition is -14.4% (inactive).

**Q.** For `CC1=C(C(=O)OC2CCCC2)C(c2cc3c(cc2Cl)OCO3)C2=C(CCCC2=O)N1` (stereo not given), which inhibition is on record?
**A.** The inhibition was 116% (inactive).

**Q.** For `O=c1ccc(-c2ccc(S(=O)(=O)Nc3ccccc3)o2)n[nH]1`, which inhibition is on record?
**A.** Its inhibition is 1.95% (inactive).

**Q.** Which inhibition does the source give for `FC(F)(F)c1cccc(-n2c(-c3ccncc3)n[nH]c2=S)c1` here?
**A.** The inhibition was 6% (inactive).

**Q.** Which inhibition does the source give for `COc1cccc(N2C(=O)C=CC2=O)c1` here?
**A.** The inhibition was 98.8% (active).

**Q.** `CCOC(=O)N1CCN(C(=O)COC(=O)c2cccc(S(C)(=O)=O)c2)CC1` was tested. Which inhibition did it give?
**A.** The inhibition was -7.25% (inactive).

**Q.** Which inhibition does the source give for `N#CSc1ccc(N2CCCCC2)cc1` here?
**A.** Its inhibition is 21.2% (inactive).

**Q.** `COc1cc(OC)cc(C(=O)NC(C(=O)N2CCC2)C(C)C)c1` (stereo not given) was tested. Which inhibition did it give?
**A.** The inhibition was -3.25% (inactive).

**Q.** With `CCOC(=O)CSc1ccccn1` as the compound, how does the inhibition read?
**A.** The inhibition was 81.9% (active).

**Q.** With `NC(=S)CC(=O)NCc1ccccc1` as the compound, how does the inhibition read?
**A.** The inhibition was 65.2% (inactive).

**Q.** For `CCn1cnc2cc(NCc3ccccn3)ccc21`, which inhibition is on record?
**A.** The inhibition was -5.05% (inactive).

**Q.** With `COc1ccc(-c2nc3sc(-c4ccc(OC)cc4)nc3s2)cc1` as the compound, how does the inhibition read?
**A.** Its inhibition is 84.3% (active).

**Q.** `O=C(CSc1nnc(-c2cccs2)n1-c1ccccc1)OC1CCS(=O)(=O)C1` (stereo not given) was tested. Which inhibition did it give?
**A.** Its inhibition is -45% (inactive).

**Q.** `CCOC(=O)c1c(N)sc2c1CC(C)(C)OC2` was tested. Which inhibition did it give?
**A.** The inhibition was 64.8% (inactive).

**Q.** With `CCN(Cc1nc(-c2ccc(OC)c(OC)c2)no1)C(=O)CCC1CCCCC1` as the compound, how does the inhibition read?
**A.** The inhibition was -0.6% (inactive).
